Data on five sequences can be found in paper PMC7862700, “An all-to-all approach to the identification of sequence-specific readers for epigenetic DNA modifications on cytosine”.

Common to all, as to test: DAPPL (digital affinity profiling via proximity ligation, sequencing); 10 mM Tris-HCl pH 7.5, 50 mM NaCl, 1 mM DTT, 4% glycerol, room temperature, 30 min; GST-TFs on glutathione beads, 16-mer random dsDNA library, 0.1% formaldehyde crosslink after washing; high values mean tight binding
One test addresses T1, FLI1 (Homo sapiens, UniProt Q01543 1-452).
T1 sequence: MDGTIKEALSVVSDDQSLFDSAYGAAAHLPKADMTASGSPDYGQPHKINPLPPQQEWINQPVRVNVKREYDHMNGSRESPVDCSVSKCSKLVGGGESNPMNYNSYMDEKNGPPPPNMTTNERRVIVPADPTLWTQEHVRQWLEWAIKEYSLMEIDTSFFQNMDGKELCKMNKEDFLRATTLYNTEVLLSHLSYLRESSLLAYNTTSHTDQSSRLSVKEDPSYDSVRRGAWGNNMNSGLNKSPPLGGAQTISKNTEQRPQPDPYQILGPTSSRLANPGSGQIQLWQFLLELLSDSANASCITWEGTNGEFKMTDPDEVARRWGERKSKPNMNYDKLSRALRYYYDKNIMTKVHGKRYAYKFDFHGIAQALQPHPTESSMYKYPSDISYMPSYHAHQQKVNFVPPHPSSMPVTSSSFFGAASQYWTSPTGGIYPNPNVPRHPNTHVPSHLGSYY
The settings on record: protein: recombinant; tags: N-terminal GST; dsDNA, one strand shown. Put shortly:
(§1)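 Each value of binding signal is a hexamer's read frequency for a factor divided by the same hexamer's frequency in the tag-only sample. Barcoded, bead-captured GST fusions of human transcription factors made in yeast were pooled with that sample and incubated with 200 nmole of a random double-stranded 16-mer DNA library in Tris/NaCl/DTT/glycerol buffer at room temperature for 30 min. Washing, 0.1% formaldehyde crosslinking, proximity ligation, PCR and Illumina NextSeq500 sequencing followed.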

Another test deals with T2, ETV3L (Homo sapiens, UniProt Q6ZN32 1-361).
T2 sequence: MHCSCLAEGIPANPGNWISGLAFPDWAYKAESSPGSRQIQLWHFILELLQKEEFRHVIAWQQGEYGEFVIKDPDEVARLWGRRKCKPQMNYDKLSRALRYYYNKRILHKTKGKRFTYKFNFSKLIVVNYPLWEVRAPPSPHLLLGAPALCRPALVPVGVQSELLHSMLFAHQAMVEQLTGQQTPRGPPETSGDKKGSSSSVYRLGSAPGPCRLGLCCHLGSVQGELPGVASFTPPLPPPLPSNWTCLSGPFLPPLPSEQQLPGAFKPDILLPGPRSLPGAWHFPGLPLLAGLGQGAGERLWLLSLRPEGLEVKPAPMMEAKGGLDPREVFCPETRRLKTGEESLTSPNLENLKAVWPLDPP
Conditions: protein: recombinant; tags: N-terminal GST; dsDNA, one strand shown. Put shortly: as §1

The target in a further test is ELF1 (Homo sapiens, UniProt P32519 1-619). The settings on record: protein: recombinant; tags: N-terminal GST; dsDNA, one strand shown. In outline:
as §1

Another test addresses T3, ELK3 (Homo sapiens, UniProt P41970 1-407).
T3 sequence: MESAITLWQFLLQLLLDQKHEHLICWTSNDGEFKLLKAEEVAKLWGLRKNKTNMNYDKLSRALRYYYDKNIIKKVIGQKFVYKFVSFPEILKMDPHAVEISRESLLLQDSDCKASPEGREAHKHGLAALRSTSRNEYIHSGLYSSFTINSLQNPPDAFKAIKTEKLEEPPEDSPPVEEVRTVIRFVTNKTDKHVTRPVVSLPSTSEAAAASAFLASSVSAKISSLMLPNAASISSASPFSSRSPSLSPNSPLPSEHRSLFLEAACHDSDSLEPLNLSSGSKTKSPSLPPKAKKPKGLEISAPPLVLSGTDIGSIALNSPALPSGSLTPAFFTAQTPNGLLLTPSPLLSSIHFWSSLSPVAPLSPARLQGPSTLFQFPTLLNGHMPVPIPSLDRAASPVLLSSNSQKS
The settings on record: protein: recombinant; tags: N-terminal GST; dsDNA, one strand shown. In outline: as §1

A further test deals with T4, ETV2 (Homo sapiens, UniProt O00321 1-342).
T4 sequence: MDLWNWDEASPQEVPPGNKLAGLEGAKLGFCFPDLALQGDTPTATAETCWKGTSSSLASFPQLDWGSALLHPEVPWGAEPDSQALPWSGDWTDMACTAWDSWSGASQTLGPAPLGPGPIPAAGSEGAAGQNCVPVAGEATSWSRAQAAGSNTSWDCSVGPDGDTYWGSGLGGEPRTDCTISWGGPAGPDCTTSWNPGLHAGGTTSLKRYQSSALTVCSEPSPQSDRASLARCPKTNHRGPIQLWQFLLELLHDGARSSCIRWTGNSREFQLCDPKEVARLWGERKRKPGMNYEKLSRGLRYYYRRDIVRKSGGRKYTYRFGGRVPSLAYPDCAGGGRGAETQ
Conditions: protein: recombinant; tags: N-terminal GST; dsDNA, one strand shown. Put shortly: as §1

Another test addresses HSF1 (Homo sapiens, UniProt Q00613 1-529). Conditions: protein: recombinant; tags: N-terminal GST; chain copies: 3; dsDNA, one strand shown. In outline: as §1
In a further test the target is ETV1 (Homo sapiens, UniProt P50549 1-477). Conditions: protein: recombinant; tags: N-terminal GST; dsDNA, one strand shown. In outline: as §1
Chain of ETV1 (P50549 whole entry): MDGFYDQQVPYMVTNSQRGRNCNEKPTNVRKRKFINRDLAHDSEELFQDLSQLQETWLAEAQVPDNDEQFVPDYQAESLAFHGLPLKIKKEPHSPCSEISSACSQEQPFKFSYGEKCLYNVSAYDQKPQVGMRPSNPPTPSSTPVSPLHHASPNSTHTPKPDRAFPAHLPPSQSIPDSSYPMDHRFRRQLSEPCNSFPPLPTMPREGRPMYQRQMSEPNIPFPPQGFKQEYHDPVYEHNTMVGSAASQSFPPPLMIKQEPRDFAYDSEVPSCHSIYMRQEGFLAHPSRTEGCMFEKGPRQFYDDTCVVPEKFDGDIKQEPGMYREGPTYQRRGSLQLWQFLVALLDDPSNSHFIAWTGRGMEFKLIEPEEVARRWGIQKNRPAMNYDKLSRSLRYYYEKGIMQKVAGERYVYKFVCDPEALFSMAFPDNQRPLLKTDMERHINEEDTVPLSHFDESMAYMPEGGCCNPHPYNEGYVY
The next test concerns the target T5, ERF (Homo sapiens, UniProt P50548 1-548).
T5 sequence: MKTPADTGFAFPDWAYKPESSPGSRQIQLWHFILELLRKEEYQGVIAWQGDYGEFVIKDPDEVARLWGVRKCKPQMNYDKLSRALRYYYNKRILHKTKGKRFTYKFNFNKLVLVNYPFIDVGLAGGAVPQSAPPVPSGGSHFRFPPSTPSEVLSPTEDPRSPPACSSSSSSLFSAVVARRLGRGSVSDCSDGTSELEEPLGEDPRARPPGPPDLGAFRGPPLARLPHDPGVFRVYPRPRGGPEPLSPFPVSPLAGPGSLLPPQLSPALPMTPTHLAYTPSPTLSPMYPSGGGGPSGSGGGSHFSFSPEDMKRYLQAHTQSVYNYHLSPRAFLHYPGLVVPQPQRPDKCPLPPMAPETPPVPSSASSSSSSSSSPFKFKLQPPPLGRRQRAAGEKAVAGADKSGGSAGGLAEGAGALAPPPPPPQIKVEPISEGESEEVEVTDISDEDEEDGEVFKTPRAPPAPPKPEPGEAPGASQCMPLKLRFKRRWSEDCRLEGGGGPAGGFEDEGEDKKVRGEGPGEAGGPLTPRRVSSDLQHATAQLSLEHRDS
Conditions: protein: recombinant; tags: N-terminal GST; dsDNA, one strand shown. Put shortly:
as §1

The target of the next test is T6, ETV7 (Homo sapiens, UniProt Q9Y603 1-341).
T6 sequence: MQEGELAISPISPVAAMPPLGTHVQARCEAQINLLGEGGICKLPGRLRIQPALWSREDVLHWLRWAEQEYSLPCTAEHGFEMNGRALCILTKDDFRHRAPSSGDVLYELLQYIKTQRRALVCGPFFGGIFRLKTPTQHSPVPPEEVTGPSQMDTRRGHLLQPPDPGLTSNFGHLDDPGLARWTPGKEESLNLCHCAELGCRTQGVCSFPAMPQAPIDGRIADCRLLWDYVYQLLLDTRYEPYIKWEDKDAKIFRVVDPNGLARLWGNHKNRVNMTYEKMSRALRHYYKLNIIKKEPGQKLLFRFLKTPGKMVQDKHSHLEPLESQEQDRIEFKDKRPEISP
Conditions: protein: recombinant; tags: N-terminal GST; dsDNA, one strand shown. In outline:
as §1

Chain of HSF1 (Q00613 whole entry): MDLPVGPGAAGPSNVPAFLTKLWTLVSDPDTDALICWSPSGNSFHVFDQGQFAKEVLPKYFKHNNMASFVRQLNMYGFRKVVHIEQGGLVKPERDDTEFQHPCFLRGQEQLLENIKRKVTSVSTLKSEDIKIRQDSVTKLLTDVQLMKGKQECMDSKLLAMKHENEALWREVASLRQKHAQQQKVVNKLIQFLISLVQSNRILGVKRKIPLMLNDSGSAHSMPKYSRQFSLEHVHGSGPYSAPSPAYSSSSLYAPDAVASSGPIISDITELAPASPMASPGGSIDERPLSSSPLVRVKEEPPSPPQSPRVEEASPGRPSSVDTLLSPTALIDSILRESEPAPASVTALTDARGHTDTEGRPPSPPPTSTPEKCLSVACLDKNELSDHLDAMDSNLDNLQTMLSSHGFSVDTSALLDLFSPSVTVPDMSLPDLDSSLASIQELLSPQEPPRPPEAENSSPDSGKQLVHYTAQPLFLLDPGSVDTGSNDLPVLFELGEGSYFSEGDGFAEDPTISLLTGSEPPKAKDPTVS
Chain of ELF1 (P32519 whole entry): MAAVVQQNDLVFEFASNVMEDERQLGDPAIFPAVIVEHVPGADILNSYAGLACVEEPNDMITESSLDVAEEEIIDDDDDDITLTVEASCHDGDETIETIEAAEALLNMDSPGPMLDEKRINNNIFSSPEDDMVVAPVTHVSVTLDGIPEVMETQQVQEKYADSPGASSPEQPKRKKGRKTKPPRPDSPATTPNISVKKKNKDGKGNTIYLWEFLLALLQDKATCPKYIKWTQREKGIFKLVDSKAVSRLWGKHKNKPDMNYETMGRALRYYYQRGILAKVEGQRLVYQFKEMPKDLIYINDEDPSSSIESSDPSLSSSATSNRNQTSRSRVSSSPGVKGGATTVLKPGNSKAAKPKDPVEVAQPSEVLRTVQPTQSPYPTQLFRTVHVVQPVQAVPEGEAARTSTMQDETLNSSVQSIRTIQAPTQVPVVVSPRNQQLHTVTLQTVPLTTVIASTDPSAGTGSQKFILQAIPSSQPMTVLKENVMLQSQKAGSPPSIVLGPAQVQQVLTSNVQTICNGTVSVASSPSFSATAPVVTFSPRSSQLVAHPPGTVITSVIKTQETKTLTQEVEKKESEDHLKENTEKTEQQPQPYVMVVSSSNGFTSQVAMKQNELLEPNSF

For the sequence GTGACT, the binding signal is 1.02 fold enrichment (6-mer frequency, TF over GST control) with FLI1 and 1.01 fold enrichment (6-mer frequency, TF over GST control) in the test with ETV3L.
With GTATGT, the binding signal in the test with FLI1 was 1.04 fold enrichment (6-mer frequency, TF over GST control); with ELF1, 1.03 fold enrichment (6-mer frequency, TF over GST control); with ELK3, 1 fold enrichment (6-mer frequency, TF over GST control); in the test with ETV2, 1.02 fold enrichment (6-mer frequency, TF over GST control).
For the sequence GGAATG, the binding signal with HSF1 was 1.25 fold enrichment (6-mer frequency, TF over GST control).
In the case of TACCAG, the binding signal with HSF1 was 1.22 fold enrichment (6-mer frequency, TF over GST control).
Regarding CGTTGG, the binding signal is 1.08 fold enrichment (6-mer frequency, TF over GST control) with FLI1; 1.01 fold enrichment (6-mer frequency, TF over GST control) with ETV1; 1.07 fold enrichment (6-mer frequency, TF over GST control) with ERF; 1.07 fold enrichment (6-mer frequency, TF over GST control) with ETV7.
